The text below walks through data of PubChem BioAssay (Tox21).

Each structure is given as a SMILES string. Records with an inconclusive call do not appear. Entries that show only a call come without a potency. Activity calls are given as the source filed them. Calls follow the shape of the full dose curve.

For this experiment, the target named is Vitamin D3 receptor (Homo sapiens) (UniProt P11473). Kind of experiment: qHTS assay to identify small molecule agonists of the vitamin D receptor (VDR) signaling pathway (AID 743222). Particulars: HEK293T VDR-UAS-bla, beta-lactamase FRET ratio, 16 h; series mostly up to 63.5 µM. The text has this: National Center for Advancing Translational Sciences [NCATS]
Chain of Vitamin D3 receptor (Homo sapiens) (P11473 whole entry, looked up): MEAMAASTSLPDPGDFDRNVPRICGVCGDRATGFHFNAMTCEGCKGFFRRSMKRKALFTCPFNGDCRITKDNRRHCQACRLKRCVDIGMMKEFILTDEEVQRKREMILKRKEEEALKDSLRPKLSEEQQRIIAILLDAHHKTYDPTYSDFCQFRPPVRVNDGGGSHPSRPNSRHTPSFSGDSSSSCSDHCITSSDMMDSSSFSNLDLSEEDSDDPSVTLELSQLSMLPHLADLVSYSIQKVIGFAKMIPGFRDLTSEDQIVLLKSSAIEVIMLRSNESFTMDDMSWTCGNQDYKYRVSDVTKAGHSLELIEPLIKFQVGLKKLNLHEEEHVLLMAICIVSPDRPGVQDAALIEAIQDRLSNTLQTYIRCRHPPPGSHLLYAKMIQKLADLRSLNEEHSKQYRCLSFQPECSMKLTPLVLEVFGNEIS
NIH Chemical Genomics Center [NCGC]
U.S. Environmental Protection Agency [EPA]
National Institutes of Environmental Health Sciences [NIEHS]
National Toxicology Program [NTP]
U.S. Food and Drug Administration [FDA]
The vitamin D receptor (VDR), a member of nuclear hormone receptor superfamily, plays a critical role in calcium homeostasis and bone metabolism. It is also involved in cell differentiation and growth, and thrombogenicity.
Tox21 Assay Protocol Summary:
VDR-bla cells were dispensed at 2,000 cells/6 uL/well into black wall/clear-bottom 1536-well plates using a Multidrop Combi (Thermo Fisher Scientific, Waltham, MA) dispenser. After the assay plates were incubated at a 37C and 5% CO2 for 4 h, 23 nL of compounds dissolved in DMSO, positive controls or DMSO only was transferred to the assay plate by a Pintool station (Kalypsys, San Diego, CA). The plates were incubated at 37C and 5% CO2 for 16 h. After 1 uL of LiveBLAzerTM B/G FRET substrate was added using a Bioraptr Flying Reagent Dispenser (FRD) workstation (Beckman Coulter, Indianapolis, IN, USA), the plates were incubated at room temperature for 2 h, and fluorescence intensity was measured by an Envision plate reader (PerkinElmer, Shelton, CT).
For `CC(CO)Oc1ccccc1` (stereo not given), the Potency result was “inactive”.
Next, `CCCC(=O)OC(C)(C)Cc1ccccc1`: “inactive”.
Under `O[C@@H]([C@H](O)[C@H](O)CBr)[C@H](O)CBr` stands “inactive”; under `C#C[C@]1(O)CC[C@H]2[C@@H]3[C@H](C)CC4=C(CCC(=O)C4)[C@H]3CC[C@@]21C`, “inactive”; under `OCCN1CCN(CCCN2c3ccccc3Sc3ccc(C(F)(F)F)cc32)CC1`, “inactive”.
Under `Cc1c(N)cccc1C(F)(F)F` stands “inactive”.
As to `C=Cc1cccc(C)c1`, the Potency result is “inactive”.
Consider `CN(C)CCN1CCN(c2cccc(Cl)c2)C1=O`, for which the Potency result was “inactive”.
Under `C=CC(C)(CCC=C(C)C)OC=O` (stereo not given) stands “inactive”; under `OC12N=C(c3ccccc3)SC1Cc1cc(Cl)ccc12` (stereo not given), “inactive”; under `C[C@H]1NCc2cc(-c3ccc4c(=O)c(C(=O)O)cn(C5CC5)c4c3OC(F)F)ccc21`, “inactive”.
Next, `CCCCC/C=C\C/C=C\CCCCCCCC(=O)O`: “inactive”.
Under `S=C([S-])NCCNC(=S)[S-].S=C([S-])NCCNC(=S)[S-].[Mn+2].[Zn+2]` stands “inactive”.
As for `CCC(C)n1ncn(-c2ccc(N3CCN(c4ccc(OC[C@H]5CO[C@](Cn6cncn6)(c6ccc(Cl)cc6Cl)O5)cc4)CC3)cc2)c1=O` (stereo not given in full), the Potency result was “inactive”.
Under `O=C(O)Cc1ccccc1Nc1c(Cl)cccc1Cl` stands “inactive”.
As for `O=c1[nH]c(=O)n([C@H]2C[C@H](O)[C@@H](CO)O2)cc1F`, the Potency entry is “inactive”.
Next, `COc1cccc(OC)c1C(=O)O`: “inactive”; `Cc1cc(-c2ccc(N=Nc3cc(S(=O)(=O)O)c4ccccc4c3N)c(C)c2)ccc1N=Nc1cc(S(=O)(=O)O)c2ccccc2c1N`: “inactive”.
Next, `CC1=Nc2ccccc2C1(C)C`: “inactive”; `Cc1cc(-n2nc3ccc(Cl)cc3n2)c(O)c(C(C)(C)C)c1`: “inactive”; `CCO[Si](OCC)(OCC)OCC`: “inactive”.
As for `COc1cc(S(=O)(=O)O)c(C)cc1N=Nc1c(O)ccc2cc(S(=O)(=O)O)ccc12`, the Potency result is “inactive”.
Next, `Fc1ccc(C(c2ccc(F)cc2)N2CCNCC2)cc1`: “inactive”; `CC1(C)CC(O)CC(C)(C)N1`: “inactive”.
Under `COCCOc1cc2cc(C(=O)NC3CCN(C(C)C)CC3)n(CC(=O)Nc3ccc(Cl)cn3)c2cn1` stands “inactive”.
Next, `Cc1cccc(C(=O)O)c1O`: “inactive”.
On to `CCCCCC(C)OC(=O)COc1ccc(Cl)c2cccnc12` (stereo not given), for which the Potency entry is “inactive”.
Next, `CC(C)=CCNc1ncnc2c1ncn2[C@@H]1O[C@H](CO)[C@@H](O)[C@H]1O`: “inactive”; `CCCC(=O)OCCc1ccccc1`: “inactive”; `COc1ccc2cc1Oc1ccc(cc1)C[C@H]1c3c(cc4c(c3Oc3cc5c(cc3OC)CCN(C)[C@@H]5C2)OCO4)CCN1C`: “inactive”.
For `CCCCCCCCCCCCOC(=O)c1ccc(O)cc1`, the Potency result was “inactive”.
Next, `CC(=O)Oc1cc2c(s1)CCN(C(C(=O)C1CC1)c1ccccc1F)C2` (stereo not given): “inactive”; `Oc1c(I)cc(Cl)c2cccnc12`: “inactive”; `Nc1ccc(C(=O)O)c(O)c1`: “inactive”.
Next, `CCc1cccc(CC)c1NC(=O)CN(CC(=O)O)CC(=O)O`: “inactive”.
Regarding `CC1(C)CCC[C@]2(C)[C@H]3CCO[C@]3(C)CC[C@@H]12`, the Potency entry is “inactive”.
Turning to `Cc1ccc(-c2ccccc2)cc1`, the Potency entry was “inactive”.
Under `C#CC1(O)CC[C@H]2[C@@H]3CCC4=CCCC[C@@H]4[C@H]3CC[C@@]21C` (stereo not given in full) stands “inactive”; under `CCCCOC(=O)CC`, “inactive”.
Under `Cc1cccc2cccnc12` stands “inactive”.
